Assay outcomes deposited in PubChem BioAssay by National Center for Advancing Translational Sciences (NCATS).
p53 reactivation: restores transcriptional activity of mutant p53. H1299 p53-A138V BP100-luciferase reporter, luminescence, 24 h. Potency, µM (titrated, usually from 92.2 µM), inactives show at the highest dose activity change, positive = activation, actives largely listed as activators. actives 0.063% (n = 320,000). AID 504706; further: % of control where 0% means no effect; nearly all actives have a fitted effect of over 45% in size
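H1299 (p53-null), stable ts p53-A138V + BP100-Luc; 1000 cells/well, Opti-MEM/10% FBS; cpd 4 pt, 1:5; 24 h, 37 deg C, 5% CO2; detection reagent 10 min RT; luminescence.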
Rab9 prom act: activates the Rab9 promoter; Huh7 Rab9 promoter-luciferase reporter, luminescence, 24 h; Potency, µM (titrated, usually from 9.22 µM), for inactives: at the highest dose activation, negative = inhibition, usual class: activators; actives 2.8% (n = 320,000); further: % of control where 0% means no effect; nearly all actives have a fitted effect of over 60% in size
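Huh7 reporter line, Rab9 promoter upstream of luciferase. Compound exposure 24 h at 37 °C in reduced-serum medium with 10% FBS. Read-out: luminescence.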
NPC1 prom act: activates the NPC1 promoter; Huh7 NPC1 promoter luciferase reporter, 24 h; Potency, µM (titrated, usually from 9.22 µM), inactives show top-dose activation, most hits filed as activators; actives 2.4% (n = 320,000); further: % of control where 0% means no effect; nearly all actives have a fitted effect of over 60% in size
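Cells: Huh7 expressing luciferase under the NPC1 promoter, 1500/well. Seeded 2 h, compound added, incubated 24 h at 37 °C. Luciferase reagent, 10 min ambient, then luminescence.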
ELG1 genotoxic: inducers of genotoxicity in HEK293T ELG1-luciferase cells; HEK293T ELG1-luciferase reporter, luminescence, 16 h; Potency, µM (titrated, usually from 46 µM), for the others: at the top dose activity change, positive = activation, actives largely listed as activators; actives 1.3% (n = 330,000); AID 504466; further: % of control where 0% means no effect; nearly all actives have a fitted effect of over 60% in size
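Cells (2,000/well) expressing the ELG1-luciferase fusion are dosed by pin tool and kept 16 hr at 37 °C, 5% CO2. Signal comes from ONE-Glo luciferase reagent after 30 min at room temperature.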
SMN2 splice enh: enhancers of SMN2 splice variant expression; HEK293 SMN2-luciferase splicing reporter, luminescence, 30-36 h; Potency, µM (titrated, usually from 46.1 µM), for the others: at the top dose activity change, positive = activation, usual class: activators; actives 2.8% (n = 210,000); AID 1458; further: % of control where 0% means no effect; nearly all actives have a fitted effect of over 55% in size
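qHTS luciferase splicing reporter: luminescence rises when SMN2 exon 7 is included in transfected HEK293 cells. Compound exposure lasted 30-36 h at 37C, with 4.5 mM final sodium butyrate as control, followed by a ONE-Glo read.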
FLuc modulator: firefly luciferase modulation, counter-screen for miR-21 project; purified FLuc, Km substrates, luminescence inhibition; Potency, µM (top dose mostly 57.5 µM), inactives show at the top dose activity change, negative = inhibition, hits mostly inhibitors; P08659; actives 6.9% (n = 360,000);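 further: plate controls were vehicle for no effect and reference inhibitor for full effect; nearly all actives have a fitted effect of over 55% in size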
Target sequence (P08659 whole entry, looked up): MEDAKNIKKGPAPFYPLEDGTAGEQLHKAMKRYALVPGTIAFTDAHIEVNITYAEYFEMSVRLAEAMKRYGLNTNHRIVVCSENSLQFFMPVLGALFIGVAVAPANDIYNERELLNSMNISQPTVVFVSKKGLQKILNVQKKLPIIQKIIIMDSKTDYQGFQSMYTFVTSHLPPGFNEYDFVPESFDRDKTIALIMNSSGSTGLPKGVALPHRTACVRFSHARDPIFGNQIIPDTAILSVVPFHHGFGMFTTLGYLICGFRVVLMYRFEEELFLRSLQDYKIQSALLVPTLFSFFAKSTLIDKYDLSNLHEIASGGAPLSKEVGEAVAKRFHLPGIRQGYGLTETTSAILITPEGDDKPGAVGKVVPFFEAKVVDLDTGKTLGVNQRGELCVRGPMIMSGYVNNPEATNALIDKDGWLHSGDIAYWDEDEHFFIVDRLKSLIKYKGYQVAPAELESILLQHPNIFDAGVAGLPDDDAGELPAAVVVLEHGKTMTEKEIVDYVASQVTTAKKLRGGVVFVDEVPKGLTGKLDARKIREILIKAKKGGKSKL
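Biochemical qHTS of compounds, final roughly 60 µM downward over six points, against 10 nM purified firefly luciferase using Km concentrations of substrates (10 uM D-luciferin, 10 uM ATP) in Tris acetate pH 7.5 buffer; luminescence output.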
* = called active by the depositor; ? = inconclusive; nt = not tested or not shown; [ ] = remark or other dose. Rows were chosen to be rich in hits. Some 7.3% of all compounds tested hit in one or more screens of this group. The call rests on the fitted dose curve; in most records, active means well fitted curve in the direction sought with a large enough effect; inconclusive means small, poorly fitted or top-dose-only effect, or another doubt; inactive means no such curve, though single readings can be large; an effect the other way counts as inactive or inconclusive. Potency means the concentration at half of the fitted maximal effect.

SMILES	p53 reactivation	Rab9 prom act	NPC1 prom act	ELG1 genotoxic	SMN2 splice enh	FLuc modulator
O=C1/C(=C/c2ccccn2)SC(=S)N1NS(=O)(=O)c1ccccc1	2%	-1%	7%	-2%	-39%	?
COc1ccc(S(=O)(=O)NCCc2cn3ccsc3n2)cc1	nt	nt	nt	nt	nt	-7%
O=C(CS(=O)(=O)c1cccc2nsnc12)NCc1ccc(Cl)cc1	nt	nt	nt	nt	nt	-3%
Cc1ccc2c(c1)C(c1ccc(F)cc1)N(C(=O)C(C)C)CC(=O)N2 (centres undefined)	nt	nt	nt	nt	5%	3%
O=C(Nc1ccc2ccccc2c1)c1ccc(Cl)cc1Cl	22%	0.4µM*	0.22µM*	2.1µM*	nt	0.34µM*
CO[C@]1(NC(=O)[C@H](C(=O)O)c2ccc(O)cc2)C(=O)N2C(C(=O)O)=C(CSc3nnnn3C)CO[C@H]21	nt	nt	nt	nt	2%[20.6 µM]	nt
CCOc1ccc(CCNC(=O)COC(=O)c2ccncc2)cc1OCC	1%	nt	nt	1%	nt	nt
Cc1cc(C)c(S(=O)(=O)/N=C2/C=C(SCC(=O)O)C(=O)c3ccccc32)cc1C	-13%	-1%	4%	-7%	-79%	21µM*
COc1ccc(C(=O)NCc2ccc3c(c2)CCN3C(=O)c2cccc(C)c2)cc1OC	nt	nt	nt	nt	nt	-17%
O=C(Nc1ccc(Cl)cn1)c1cc2ccccc2o1	?	1.8µM*	3.5µM*	0.82µM*	7.9µM*	1.9µM*
CC(C)(C)c1ccc(C(=O)NNC(=S)NC(=O)c2cccnc2)cc1	18%	4%	3%	-1%	nt	19µM*
ClC1(Cl)CC1CSc1nc2ccccc2[nH]1 (centres undefined)	?	?	?	17%	?	17µM*
COc1ccc(-c2nc(SCC(=O)Nc3ccc4c(c3)OCCO4)c(-c3ccc(F)cc3)[nH]2)cc1OC	nt	nt	nt	nt	15%	6.7µM*
CCS(=O)(=O)N1CC(=O)N(c2ccc(Cl)cc2)C(C)(C(=O)NC2CCCCC2)C1 (centres undefined)	nt	nt	nt	nt	nt	-1%
CC(=O)c1c(C)[nH]c(C2=NNC(=NC(C)(C)C)SC2)c1C	4%	1.6µM*	1.8µM*	15µM*	13µM*	24µM*
COc1ccc2oc3ccccc3c(=O)c2c1	3%	0%	-3%	-7%	nt	3%
Cc1cc(OCc2cc(C(=O)NC3CCC3)no2)cc(C)c1Cl	?	0%	-1%	0%	nt	1%
COc1cccc(NC(=O)Nc2cccn(Cc3ccccc3)c2=O)c1	3%	0%	3%	-5%	-28%	17µM*
O=C(OCC(=O)c1ccccc1Cl)c1cnccn1	-5%	2%	-6%	1%	-6%	?
CNc1nc(-c2ccc3c(c2)CCN3C(=O)c2cccc(F)c2)cs1	?	2µM*	?	0%	nt	4.8µM*
CCCCCCc1c(C)c2ccc(OCC(=O)N3CCC[C@H]3C(=O)O)c(C)c2oc1=O	nt	-10%	0%	1%	nt	17µM*
O=c1c2c3c(sc2nc2n1CCCC2)CCCCC3	?	11%	16%	?	3%	24µM*
CNc1c([N+](=O)[O-])cnn1-c1ccccc1Cl	8%	15%	21%	11%	6%	15µM*
Cc1ccc(NC2=C(N3CCOCC3)C(=O)c3ccccc3C2=O)cc1	-21%	-1%	11%	6.5µM*	-43%	9.5µM*
COc1ccc(NC(=O)c2ccc3c(c2)OCO3)cc1[N+](=O)[O-]	3%	3.2µM*	2.8µM*	?	?	?
Cc1ccc2nc(-c3c[nH]c4ccccc34)c(Nc3ccccc3)n2c1	nt	nt	nt	nt	11µM*	-11%
COc1ccc(C(=O)Nc2ccc(N3CCN(c4ccc(OC)cc4)CC3)c(C#N)c2)cc1	-6%	-1%	1%	3%	10µM*	2%
O=C(Nc1ccc(F)cc1)Nc1cccnc1Cl	11%	?	23%	4%	nt	17µM*
c1ccc(COc2ccc(OCCCN3CCCC3)cc2)cc1	?	0.63µM*	1µM*	?	6.3µM*	3.4µM*
